These results are taken from PubChem BioAssay.

For orientation: inhibition means the relative decrease from the control value, in per cent. In general, viability refers to a per cent measure of how many cells are alive, often set against a control.

Results filed as inconclusive are left out. For some assays here: Measured potencies and affinities stand elsewhere. Active and inactive are the calls of the source.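 Rule for the calls, unless noted: active = at least 20% inhibition of 6-phosphogluconate dehydrogenase activity; inactive = the rest.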 Peptide text beside a SMILES is read from it. * marks the point of attachment. For = O=C*

Test [1] has as its target 6-phosphogluconate dehydrogenase, decarboxylating (Homo sapiens) (UniProt P52209). The experiment in a line: inhibition of human phosphogluconate dehydrogenase – biochemical, recombinant enzyme, NADPH absorbance, primary screen (AID 1159550). The note with it: recombinant 6PGD, NADPH absorbance 341 nm; at 10 µM; stronger effect = higher value.
Test [2] deals with Mitogen-activated protein kinase 7 (Homo sapiens) (UniProt Q13164). The test can be described thus: Gal4-ERK5 driven luciferase induction – cell-based, HTS, primary screen (AID 1508626;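 active = luciferase signal above three times the same-plate solvent-only control wells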;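 note: luciferase driven by Gal4-ERK5 fusion binding five Gal4 sites before minimal TATA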). To be noted: HeLa Gal4-ERK5 transactivation, 18 h, at 5 µM, stronger effect = higher value.
The nature of test [3]: blockers of polyQ-driven CASP3 activation – cell-based (AID 1583). To be noted: polyglutamine-induced caspase-3 activation, cell assay; stronger effect = higher value;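 tested at 10 µM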.
Test [4] can be described thus: yeast 75Q aggregation reduction – 75Q-TubU reporter (AID 1593). The note with it: Yeast 75Q polyglutamine aggregation reporter.
A short description of test [5]: restoration of touch response, mutant HTT neurons – whole organism, C. elegans mechanosensory neurons, N-terminal huntingtin (AID 1599). The note with it: C. elegans polyQ-huntingtin mechanosensory neurons, stronger effect = higher value.
Test [6] can be described thus: blockers of cytochrome c efflux from mitochondria – biochemical, purified mitochondria (AID 1603).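 Note: mouse liver mitochondria challenged with calcium chloride; signal normalized to the plate average as 100%.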 The note with it: stronger effect = lower value.
A short description of test [7]: polyglutamine aggregate formation blockers (AID 1604). To be noted: polyglutamine-induced protein aggregation inhibition assay; stronger effect = higher value; tested at 2.5 µM.
Test [8] can be described thus: glutamate transport activators, MN-1 cells, MN-1 cell line (AID 1612).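 Note: tested at 1 µM final; 0% = mean of DMSO vehicle wells on each plate; positive means more glutamate uptake than control and negative means less.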 To be noted: MN-1 motor neuron cells, stronger effect = higher value.
A short description of test [9]: GFP-Q80 aggregate reduction, neuronal-like cells, cell-based, NGF-treated PC12, GFPQ80 (AID 1614).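 Note: lower means fewer inclusions and 0 means no inclusions at all.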 The note with it: PC12 NGF-treated GFP-polyQ80 inclusion reduction.
Test [10] can be described thus: 75Q-TubH aggregate inhibition, S. cerevisiae, yeast (AID 1616). To be noted: S. cerevisiae 75Q-TubH polyglutamine aggregation suppression; stronger effect = higher value.
Test [11] is described as follows: P. berghei load reduction in hepatocytes – cell-based, HepG2, luciferase luminescence, HepG2 viability, primary screen (AID 624349; in the data active = parasite load remaining mostly below about 12%, no sharp cut-off; inactive = mostly above about 10%;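 note: 100% = mean of DMSO negative control wells on the same plate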). The note with it: P. berghei liver stage in HepG2, luciferase luminescence, concentration not given here; parasite load remaining: stronger effect = lower value; viability: measured here: HepG2 viability without parasites.
Test [12] can be described thus: rescue of PC12 cells from polyQ htt toxicity – LDH release (AID 1610). The note with it: PC12 mutant huntingtin toxicity, final LDH at 4 uM, stronger effect = lower value.

Sequence of Mitogen-activated protein kinase 7 (Homo sapiens) (Q13164 whole entry, looked up, the tested form may be a part): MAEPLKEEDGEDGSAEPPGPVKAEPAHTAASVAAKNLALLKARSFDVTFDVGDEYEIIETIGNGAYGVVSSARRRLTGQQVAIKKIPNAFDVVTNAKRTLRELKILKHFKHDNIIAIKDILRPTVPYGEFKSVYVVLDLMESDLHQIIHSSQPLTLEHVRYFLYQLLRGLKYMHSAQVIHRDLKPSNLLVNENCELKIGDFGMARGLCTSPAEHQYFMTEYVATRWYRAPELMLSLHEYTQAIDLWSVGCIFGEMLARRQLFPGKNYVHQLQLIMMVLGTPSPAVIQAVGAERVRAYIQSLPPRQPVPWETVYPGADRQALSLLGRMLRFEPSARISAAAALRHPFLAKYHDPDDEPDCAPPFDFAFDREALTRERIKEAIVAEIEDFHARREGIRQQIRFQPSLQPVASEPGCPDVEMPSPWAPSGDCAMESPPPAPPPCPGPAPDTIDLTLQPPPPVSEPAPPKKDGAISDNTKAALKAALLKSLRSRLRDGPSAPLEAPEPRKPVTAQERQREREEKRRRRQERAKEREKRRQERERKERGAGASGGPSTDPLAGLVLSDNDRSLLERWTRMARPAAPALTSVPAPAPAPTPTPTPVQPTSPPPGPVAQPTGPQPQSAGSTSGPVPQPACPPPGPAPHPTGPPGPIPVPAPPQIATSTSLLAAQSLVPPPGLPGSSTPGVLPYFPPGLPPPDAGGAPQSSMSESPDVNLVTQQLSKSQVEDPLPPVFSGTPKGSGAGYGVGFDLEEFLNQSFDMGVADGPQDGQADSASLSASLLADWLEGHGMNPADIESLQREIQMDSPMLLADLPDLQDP
Sequence of 6-phosphogluconate dehydrogenase, decarboxylating (Homo sapiens) (P52209 whole entry, looked up, the tested form may be a part): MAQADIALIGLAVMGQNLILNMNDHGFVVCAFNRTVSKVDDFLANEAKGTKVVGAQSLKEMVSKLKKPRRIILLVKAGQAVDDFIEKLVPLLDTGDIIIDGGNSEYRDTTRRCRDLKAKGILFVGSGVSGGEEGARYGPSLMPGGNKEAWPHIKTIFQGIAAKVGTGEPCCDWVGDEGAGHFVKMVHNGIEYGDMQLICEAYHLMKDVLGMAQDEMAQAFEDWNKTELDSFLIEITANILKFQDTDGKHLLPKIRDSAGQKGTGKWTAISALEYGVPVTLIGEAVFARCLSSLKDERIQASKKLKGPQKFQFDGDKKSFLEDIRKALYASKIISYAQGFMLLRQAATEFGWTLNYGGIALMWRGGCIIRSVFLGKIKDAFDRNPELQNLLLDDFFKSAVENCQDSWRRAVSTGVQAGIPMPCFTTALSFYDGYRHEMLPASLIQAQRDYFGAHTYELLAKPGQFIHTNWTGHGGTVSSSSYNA

For `COc1ccc2c(c1)OC/C(=C/c1ccc(OC)c(OC)c1)C2=O`, the inhibition in test [1] was -0.769% (inactive). For the same compound, the luciferase signal in test [2] was 36 AU (inactive).
For the compound `CSCCC(N)C(=O)NC(CC(C)C)C(=O)NC(Cc1ccccc1)C(=O)O` (stereo unspecified), the inhibition in [3] is 18.9%; in [1], 9.25% (inactive). This compound gave a score in test [4] of 1.68. The compound further had a rescue above control in test [5] of 2.33. The cytochrome c release ratio in test [6] is 0.77. In test [7], the inhibition of aggregation was found to be 67.8%. In addition, in test [8], the glutamate uptake change was 4.95%. This compound showed an inclusion score in test [9] of 2. This compound also gave an aggregation suppression score in test [10] of 1.32.
As to `NC(N)=NCCC[C@@H](NC(=O)[C@@H](N)Cc1ccc(O)cc1)C(=O)O`, the inhibition in [3] is -8.49%; in test [1], 7.11% (inactive). In [4], the score came out at 1.34. Besides, the rescue above control in [5] was 13.2. Further, the cytochrome c release ratio in [6] is 0.94. Also, the inhibition of aggregation in test [7] amounted to 77%. Also, the glutamate uptake change in [8] came out at 17.2%. In test [9], this compound returned an inclusion score of 2. For the same compound, the aggregation suppression score in test [10] turned out to be 1.22.
Turning to `COc1cc2c3cc1Oc1c(OC)c(OC)cc4c1[C@@H](Cc1ccc(O)c(c1)Oc1ccc(cc1)C[C@@H]3N(C)CC2)N(C)CC4`, the inhibition in test [1] was 14.7% (inactive). In test [2], the luciferase signal was 64 AU (inactive).
The like results for `CC(=O)OC1CC2C(C)(C)C(=O)CCC2(C)C2CCC3(C)C(c4ccoc4)OC(=O)C4OC43C12C` (stereo unspecified) were, in that order, 11.7% (inactive) and 20 AU (inactive).
The corresponding values for `O=C(Cc1cccs1)N[C@@H]1C(=O)N2C(C(=O)[O-])=C(C[n+]3ccccc3)CS[C@H]12` are 0.514% (inactive) and 112 AU (inactive).
The corresponding values for `O=C(O)C1CC([C@@H]2CCCCN2)CN2CCCCC12` (stereo partly specified) are 18.1% (inactive) and 220 AU (active).
For the compound `COC(=O)C(C)c1ccc(C(=O)c2cccs2)cc1` (stereo unspecified), in [11], the parasite load remaining was 119% (inactive) and the viability turned out to be 76.5%. In test [1], the inhibition was -13.2% (inactive). Also, the luciferase signal in test [2] was 44 AU (inactive).
`CC(C)=CCC1=C(O)c2ccccc2C(=O)C1=O`: the inhibition in [3] is -24.2%. Further, the score in test [4] was determined as 0.21. In [5], this compound gave a rescue above control of 6.74. Further, the cytochrome c release ratio in [6] was found to be 0.7. In addition, in test [7], the inhibition of aggregation turned out to be 77.5%. The same compound displayed a normalised LDH release in test [12] of 0.727. The glutamate uptake change in test [8] is -3.48%. The inclusion score in test [9] amounted to 2. In test [10], the aggregation suppression score was 0.0579. In test [11], the parasite load remaining was 85.5% (inactive) and the viability is 63.9%. Further, the inhibition in test [1] is -1.8% (inactive). In addition, the luciferase signal in test [2] is 60 AU (inactive).
As to `CSCCC(NC=O)C(=O)NC(Cc1ccccc1)C(=O)O` (stereo not drawn) (For-Met-Phe-OH; configuration not given here), the inhibition is 0.6% in test [3] and 6.92% (inactive) in test [1]. The score in test [4] came out at 1.4. Besides, the rescue above control in test [5] is 4.29. In addition, in test [6], the cytochrome c release ratio was 1.19. For the same compound, the inhibition of aggregation in test [7] is 59.3%. The glutamate uptake change in test [8] came to 0%. The compound also returned an inclusion score in [9] of 2. Moreover, the aggregation suppression score in [10] was 0.985.
For `CC1(O)CC2C(CC1O)C2(C)C` (stereo unspecified), in [1], the inhibition was 13.8% (inactive). The luciferase signal in test [2] is 60 AU (inactive).
As to `COc1ccc(/C=C/c2cc(O)cc(O[C@@H]3O[C@H](CO)[C@@H](O)[C@H](O)[C@H]3O)c2)cc1O`, the inhibition was 4.89% in test [3] and -5.87% (inactive) in test [1]. Besides, in test [4], the score was 1.27. Also, in test [5], the rescue above control is -0.21. The cytochrome c release ratio in [6] is 0.78. In addition, in test [7], the inhibition of aggregation was found to be 12.9%. The glutamate uptake change in test [8] is 4.82%. This compound gave an inclusion score in test [9] of 2. The compound also had an aggregation suppression score in test [10] of 1.41.
As to `CSCCC(NC=O)C(=O)NC(CC(C)C)C(=O)NC(Cc1ccccc1)C(=O)O` (stereo unspecified), the score in test [4] worked out at 1. In test [5], this compound came in with a rescue above control of 6.28. Moreover, the cytochrome c release ratio in test [6] came to 1.31. The inhibition of aggregation in test [7] worked out at 53.9%. Besides, the glutamate uptake change in test [8] came out at 14.5%. In test [9], this compound returned an inclusion score of 1. This compound also displayed an aggregation suppression score in test [10] of 1.49. In addition, the inhibition in test [1] is 3.38% (inactive).
For the compound `C[C@@H]([C@H]1OC(C)(C)[C@@H](O)[C@H]1O)[C@@H]1CC[C@]2(C)C3=CC[C@H]4C(C)(C)C(=O)CC[C@]4(C)[C@H]3CC[C@@]12C`, in [1], the inhibition is 4.2% (inactive). Also, in test [2], the luciferase signal was 44 AU (inactive).
On to `CCOC(=O)C(Cc1ccc(O)cc1)NC(C)=O` (stereo unspecified), for which the inhibition in [3] was -16.6%. For the same compound, the score in [4] worked out at 1.58. Besides, in test [5], the rescue above control is 3.83. Besides, the cytochrome c release ratio in test [6] was determined as 0.88. In addition, the inhibition of aggregation in [7] is -1.73%. Further, the glutamate uptake change in test [8] is -5.84%. Also, the inclusion score in test [9] stood at 2. The compound further displayed an aggregation suppression score in test [10] of 0.981. For the same compound, in [11], the parasite load remaining is 109% (inactive) and the viability is 69%. Moreover, the inhibition in test [1] was -22.2% (inactive). Further, the luciferase signal in [2] is 72 AU (inactive).
Consider `CC(N)C(=O)NC(Cc1ccccc1)C(=O)O` (stereo unspecified), for which the inhibition in [3] was 17.1%; in test [1], 16.4% (inactive). The same compound returned a score in test [4] of 1.2. This compound also registered a rescue above control in [5] of 1.23. Further, the cytochrome c release ratio in test [6] was found to be 1.13. Moreover, in test [7], the inhibition of aggregation amounted to 77.8%. Besides, the glutamate uptake change in test [8] is 2.41%. In addition, the inclusion score in [9] was found to be 2. For the same compound, the aggregation suppression score in test [10] turned out to be 1.4.
For the compound `Cc1cc(O)c2c(c1O)C(=O)c1c(O)cc(C)c(O)c1C2=O`, in test [1], the inhibition is 2.78% (inactive). In [2], the luciferase signal was 48 AU (inactive).
Take `N[C@H](C(=O)O)[C@@H]1CC(Cl)=NO1`: the inhibition is -15.5% in test [3] and 7.5% (inactive) in [1]. The score in test [4] amounted to 0.51. Also, the rescue above control in test [5] was -2.47. Also, in test [6], the cytochrome c release ratio was found to be 0.83. The inhibition of aggregation in test [7] came out at 25.5%. Besides, in test [8], the glutamate uptake change turned out to be 6.6%. The compound also had an inclusion score in test [9] of 1. The same compound returned an aggregation suppression score in test [10] of 0.115.
For the compound `NCCCCC(N)C(=O)NC(Cc1ccc(O)cc1)C(=O)NC(CCCCN)C(=O)O` (stereo not drawn) (H-Lys-Tyr-Lys-OH; configuration not given here), the inhibition in test [3] is -30.8%; in [1], 13.2% (inactive). In addition, the score in [4] stood at 3.85. For the same compound, the rescue above control in test [5] is 16.1. The cytochrome c release ratio in test [6] is 0.94. The inhibition of aggregation in test [7] was found to be 37.2%. The glutamate uptake change in test [8] was -3.42%. Besides, the inclusion score in test [9] was determined as 1. Also, the aggregation suppression score in [10] stood at 1.25.
